# Test results from the OligoGym collection.
# Molecular target: TBC1D7
# Test: pooled miR-30 sensor sort-seq; sequence = guide strand
# Settings: shRNA
# Further: reference of the scale not given here.
row,Sequence,sensor-assay potency score (higher = more potent)
1,TCAAGTATTGTTCAAACGCTTT,-1.28
2,TTCGACAGCTACAAAAACTAGG,-0.269
3,AAGAACACAATGCTCACTGTGG,-0.247
4,TAACTTCCCAGACTCCAGCTGA,-0.346
5,TTTAATTGGTTCACAAAGCGTC,-0.134

# Molecular target: TBPL2
# Test: as above
# Settings: shRNA
row,Sequence,sensor-assay potency score (higher = more potent)
1,TTCCTGGGTAACTTCATCTGGT,-0.0709
2,TTAAAATCGAGGAATCTGGCAG,0.087
3,ATAAGCAACACAATTCGTGGTT,0.695
4,ATTTTCTTGCTGCAAGTCGAGA,-1.3
5,TAAGCAACACAATTCGTGGTTT,-0.141
6,TTTTAGAATAGGATAGATGTTT,-0.912
7,TACAATTCCACAACATTCTGAA,0.364
8,TACAACTGGGCTGAACAGGGGA,0.181
9,TCTTGCTGCAAGTCGAGACTGC,0.000545
10,TACAGTGGAAACTATATTCTGT,0.659
11,TATGACAGCAGCAAACCTCTTT,-0.118
